Screening results as filed in PubChem BioAssay.
eLon inh = E. coli protease La inhibition; inhibition, % at 7.94 µM; AID 602123; purified E. coli Lon protease, fluorescence polarization; 360,000 tested, 0.42% active; P0A9M0; in the data active = inhibition above about 13%, passing the limit was not always enough
ZTA DNA inh = counter-screen for EBNA-1 inhibitors: inhibitors of Epstein-Barr virus ZTA; P03206; ZTA-DNA binding, fluorescence polarization; inhibition, % at 11 µM; 320,000 tested, 0.15% active; in the data active = inhibition above about 33%
EBNA-1 inhibitor = blocks EBNA-1 binding to DNA; EBNA-1 DNA binding, fluorescence polarization; inhibition, % at 14.8 µM; 300,000 tested, 0.34% active; AID 1950; in the data active = inhibition above about 28%
Keap1-Nrf2 PPI = Keap1-Nrf2 (human) interaction inhibition; inhibition, % at 9.4 µM; Q14145; 340,000 tested, 0.15% active; Keap1 Kelch-Nrf2 peptide fluorescence polarization, 1536-well; in the data active = inhibition above about 12%;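 note: human Keap1 Kelch domain with fluorescein labeled Nrf2 9mer peptide probe; higher means more block of Keap1 binding to Nrf2 peptide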
C-LANA FP = inhibitors of KSHV LANA C-terminal domain DNA binding. MBP-C-LANA/FAM-LBS DNA binding, fluorescence polarization. inhibition, % at 9 µM. 340,000 tested, 0.078% active. AID 504423;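 active = highest replicate inhibition at or above 60% at 9 µM, even if other replicates fall short; inactive = all replicates below 60% inhibition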
E coli Lon conf = confirmation of E. coli Lon protease inhibitors; purified E. coli Lon, fluorescence polarization; shares compounds with eLon inh; inhibition, % at 7.94 µM; 1,400 tested, 31% active; in the data active = inhibition above about 16%
Of the large screens only hits and unclear results are named; the others gave an inactive call (follow-up assays come after a bar, where shown). Hits are enriched below; roughly 0.85% of the tested compounds scored in any of these assays.

CCNc1cc(O)ccc1C	eLon inh 117 (no result: EBNA-1 inhibitor) | E coli Lon conf 89
CCc1cccc(OCC(=O)Nc2ccc(S(=O)(=O)Nc3ccccn3)cc2)c1	none
c1ccc(-c2ccncn2)cc1	none (no result: ZTA DNA inh, EBNA-1 inhibitor)
COCCNC(=O)c1cc(-c2ccccc2C)nn1CC1CC(c2cccnc2)=NO1 (centres undefined)	none (no result: ZTA DNA inh, EBNA-1 inhibitor)
CCCCNc1ccc2c3c(cccc13)C(=O)N(CCCC)C2=O	eLon inh 135 (no result: ZTA DNA inh, EBNA-1 inhibitor) | E coli Lon conf inactive
CC(=O)N/N=C/c1cc(C(C)(C)C)cc(/C=N/NC(C)=O)c1O	eLon inh 41 | E coli Lon conf 75
O=C(NN(Cc1ccccc1)Cc1ccccc1)c1ccccc1	none (no result: ZTA DNA inh, EBNA-1 inhibitor)
